# D1 agonist: activates the human D1 dopamine receptor; HEK293 T-REx D1 cells, calcium flux, agonist mode; P21728; activation, % at 2 µM; hit rate 1% among 360,000; AID 504660
# Target sequence (P21728 whole entry, looked up): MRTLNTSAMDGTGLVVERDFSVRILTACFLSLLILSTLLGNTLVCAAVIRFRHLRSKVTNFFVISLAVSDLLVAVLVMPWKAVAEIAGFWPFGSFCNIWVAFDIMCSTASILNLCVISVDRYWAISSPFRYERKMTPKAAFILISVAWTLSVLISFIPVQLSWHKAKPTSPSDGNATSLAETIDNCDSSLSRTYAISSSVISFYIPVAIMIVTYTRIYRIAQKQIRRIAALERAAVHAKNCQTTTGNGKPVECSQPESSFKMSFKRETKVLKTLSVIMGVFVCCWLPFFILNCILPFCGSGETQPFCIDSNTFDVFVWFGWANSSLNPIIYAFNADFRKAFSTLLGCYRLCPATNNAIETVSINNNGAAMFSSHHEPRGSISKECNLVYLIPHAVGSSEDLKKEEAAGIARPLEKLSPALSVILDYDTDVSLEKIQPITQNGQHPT
#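 Agonism was scored from calcium flux recorded over 180 s (1 read/s) after pintool compound addition, following a 10-cycle baseline. Cells were inducible force-coupled HEK293 TREx D1, plated overnight at 30 C and loaded with no-wash calcium dye.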
# TRHR enhancer: TRH receptor (human) allosteric enhancement; P34981; TRHR cells, fluo-8 calcium fluorescence, EC20 TRH enhancement; enhancement, % at 2 µM; hit rate 0.66% among 360,000; in the data active means enhancement above about 30%
#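 Enhancer read-out: after compound pinning and an initial kinetic agonist-mode read, an EC20 of TRH (10 nM final) was injected and fluo-8 calcium signal (Ex 480/Em 530) followed at 1 s/cycle for 100 cycles in TRHR-expressing cells.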
# TRHR ag: TRH receptor (human) agonism. P34981. TRHR cells, calcium flux fluo-8, FDSS agonist mode. activation, % at 2 µM. hit rate 0.18% among 360,000. AID 493084
#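 In this calcium-flux screen, cells bearing human TRHR are dye-loaded with fluo-8, baselined for 10 cycles, then exposed to library compounds; positive kinetic calcium responses during the agonist phase mark hits, with TRH as control.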
# D1 PAM: enhances dopamine response at the human D1 receptor; P21728; HEK293 TREx D1 cells, calcium flux, dopamine EC20 potentiation; potentiation, % at 10 µM; hit rate 0.036% among 360,000; AID 504651; in the data active means potentiation above about 30%
# D1 antag: antagonists of human D1 dopamine receptor; AID 504652; HEK293 TREx D1 cells, calcium flux, dopamine EC80; hits give low values; activity change, negative = inhibition, % at 10 µM; hit rate 3.2% among 360,000; in the data active means activity change below about -30%
#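 Calcium flux readout: force-coupled, inducible Hek293 Trex D1 line, cells induced overnight at 30 C with tetracycline, dye-loaded 30–90 min at RT. Antagonism scored against EC80 dopamine challenge given 180 s after compound.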
# Hits are given with their value; - = inactive; . = no result given. Sampled rows, rich in hits. Any-hit rate of the full collection: about 4.6%. Unless noted, no stated cut-off is given here; in the data, active means activation above about 30%; inactive means the rest.
SMILES,D1 agonist,TRHR enhancer,TRHR ag,D1 PAM,D1 antag
CN1CCN(CCOC2Cc3ccccc3Sc3ccc(Cl)cc32)CC1 (configuration not stated),-,-,-,-,-66
COc1ccc(N2CCN(CC(=O)Nc3ncc(C)s3)CC2)cc1,-,-,-,-,-
Cc1ccc(OCCN2CCNCC2)c([N+](=O)[O-])c1,-,-,-,-,-
Cc1cccc(C)c1-n1cccc1/C=C1/C(=N)N2C(=NC1=O)SN=C2S(C)(=O)=O,-,-,-,-,-66
C=CCn1c(COc2ccc(OC)cc2)nc2ccccc21,-,-,-,-,-34.8
Cc1ccc(-n2c(SCC(=O)N3CCCc4ccccc43)nc3c([nH]c4ccccc43)c2=O)cc1,-,-,-,-,-
CC(C)Oc1ccc(OCCCN2CCCCCC2)cc1,-,-,-,-,-
Cc1ccc(Sc2ccc(N3CCC(C(=O)Nc4ccc(Cl)cc4)CC3)nn2)cc1,-,-,-,-,-
Cc1ccc(NC(=O)Cc2nn(C)c(=O)c3ccccc23)cc1F,-,-,-,-,-66
O=C(/C=C/c1ccc2c(c1)OCO2)N1CCN(c2ccc(Cl)cc2)CC1,-,-,-,-,-
O=C1C=C(c2ccc(-c3ccccc3)cc2)C[C@@H](c2ccc(Cl)cc2)C1,-,-,-,-,-36
COc1ccc(-c2nc(N3CCN(S(=O)(=O)c4ccc(C)cc4)CC3)c3ccccc3n2)cc1,-,-,-,-,-
COc1cc(C)c(C(=O)Oc2cc(C)c(C(=O)O)c(O)c2C)c(OC)c1C,-,-,-,-,-66.4
O=C(NCc1ccc(Cl)cc1)c1cnc(N2CCCCC2)c2ccccc12,-,-,-,-,-
CCc1nnc(NC(=O)C2Cc3ccccc3CN2S(=O)(=O)c2ccc(C)cc2)s1 (configuration not stated),-,-,-,-,-
CC(C)Cc1ccc(C(C)C(N)=NCCc2ccccc2)cc1 (configuration not stated),30,-,-,-,-
O=C(c1ccc([N+](=O)[O-])cc1)N1CCSC1c1cccc(Cl)c1 (configuration not stated),-,-,-,-,-35
CCOc1ccc(Nc2cc(C)nc3nc(Cc4ccc(Cl)cc4)nn23)cc1,-,-,-,-,-
CCN1CCN(CC(=O)Nc2ccc(Cl)c(S(=O)(=O)N(C)C)c2)CC1,-,-,-,-,-
COc1ccc(OC)c(NC(=O)CN2C(=O)COc3ccc(S(=O)(=O)NC4CCCC4)cc32)c1,-,-,-,-,-
CC1CN(c2ccc([N+](=O)[O-])nc2)CC(C)O1 (configuration not stated),-,-,-,-,-35
CCN(CC)C(=O)C1=C(C)Nc2nc3ccccc3n2C1c1cccc(Cl)c1 (configuration not stated),-,-,-,-,-
COc1ccccc1N1CCN(CC(O)COc2ccc(C)cc2C(C)(C)C)CC1 (configuration not stated),-,-,-,-,-
O=C(c1ccc2c(c1)N(Cc1ccccc1)C(=O)c1ccccc1S2(=O)=O)N1CCCCCC1,-,-,-,-,-
CCc1ccccc1NC(=O)C1CCCN(C(=O)c2cnn(-c3ccccc3)c2-n2cccc2)C1 (configuration not stated),-,-,-,-,-
SMILES,D1 agonist,TRHR enhancer,TRHR ag,D1 PAM,D1 antag
CCOC(=O)c1c(C)oc2nc(C)nc(NCC3CCN(Cc4ccc(F)cc4)CC3)c12,-,-,-,-,-
N#C/C(=C/c1ccc(O)cc1)C(=O)NCc1ccc(Cl)cc1,34,-,-,-,-
CCCCOC(=O)c1ccc(NC(=O)/C(C#N)=C/c2ccc(-c3ccccc3)o2)cc1,127,-,47,-,-
CCCCOC(=O)CSc1nc2c(cc1C#N)C(=O)CC(C)(C)C2,-,-,-,-,-38.6
Cc1ccc(S(=O)(=O)C(CNS(=O)(=O)c2ccc(F)c(C(F)(F)F)c2)c2ccco2)cc1 (configuration not stated),-,-,-,-,.
CC(=O)c1ccc(N2CCN(C(=O)C3CCN(S(=O)(=O)c4cn(C)cn4)CC3)CC2)cc1,-,-,-,-,-
CCN(C(=O)Cn1nc(Cc2ccncc2)c2ccccc2c1=O)c1cccc(Cl)c1,-,-,-,-,-83
COc1ccc(NC(=O)CSc2oc(-c3ccc(F)cc3)nc2S(=O)(=O)c2ccc(C)cc2)c(OC)c1,-,-,-,-,-
COc1ccccc1N(C)S(=O)(=O)c1ccc(Cl)c(C(=O)OCc2c(C)noc2C)c1,30.8,-,-,-,-
CCOCCCNc1nc2c(C)cccn2c(=O)c1/C=C1\SC(=S)N(CC(C)C)C1=O,30.4,-,-,-,-
Cc1cc(C)n(-c2ccc(C(=O)OC(C)C(=O)Nc3ccc(C(N)=O)cc3)cc2)n1 (configuration not stated),-,-,-,-,-31.0
COc1ccc(CNCc2cc(C)c(OC)cc2C)c(OC)c1,30,-,-,-,-
COC(=O)c1ccccc1NC(=O)CNc1ccc(F)c(S(=O)(=O)N2CCOCC2)c1,-,-,-,-,-50.8
C/C(=N\NC(=O)c1cc(-c2cccc(OC(C)C)c2)nc2ccccc12)c1cccnc1,-,-,-,-,-43
CC(CCc1ccccc1)NS(=O)(=O)c1ccccc1 (configuration not stated),-,-,-,-,-37
CC(=O)c1c(C)[nH]c(C(=O)OCc2nnc(-c3ccccc3)o2)c1C,-,-,-,-,-32
COc1cc(-c2cc3n(C)c(C)c(CCC(=O)NC4CCCCC4)c(=O)n3n2)cc(OC)c1OC,-,-,-,-,-
Cc1ccc(-c2noc(-c3ccc(NCc4cccnc4)c([N+](=O)[O-])c3)n2)cc1,-,-,-,-,-
CCC(=O)Nc1cccc(NC(=O)c2ccc(C)cc2Cl)c1,-,-,-,-,-46
CN1CCN(c2ccc(C(F)(F)F)cc2NC(=O)Nc2ccccc2)CC1,73,-,-,-,-
COc1ccccc1-c1cc2nc(C)c(CCC(=O)NCCc3cccc(C)c3)c(C)n2n1,-,-,-,-,-
COc1cc2cc(CN(CCN3CCCC3)C(=O)Nc3ccc(F)cc3)c(=O)[nH]c2cc1OC,-,-,-,-,-
CCn1c(COc2ccc(OC)cc2)nc2ccccc21,-,-,-,-,-
Cc1cccc(CNC(=O)CSCc2cnn(-c3ccccc3)c2-n2cccc2)c1,-,-,-,-,-
O=C(NCc1ccccn1)c1cc2cc(Br)ccc2oc1=O,-,-,-,-,-68
COc1ccc(C(=O)/C=C/c2cn(CC(O)CN3CCCCCC3)c3ccccc23)cc1OC (configuration not stated),-,-,-,-,-
CC(Oc1cccc(Cl)c1)C(=O)Nc1ccc(S(=O)(=O)NC2=NCCCCC2)cc1 (configuration not stated),-,-,-,-,-

# Compound activity as filed in PubChem.
